Measurements taken from PubChem BioAssay (Tox21).
Where “and” joins values, the source holds several entries; their conditions need not be identical. Identical values can stand only once. Inconclusive results are not listed. Entries that show only a call come without a potency. More than one record can exist for a structure, and the calls need not agree. Calls of active or inactive are those of the source. Unless noted, the call rests on the fitted dose curve; in most records, active means well fitted curve in the direction sought with a large enough effect in the repeat runs; inconclusive means weak or mixed curves; inactive means no such curve, though single readings can be large; an effect the other way counts as inactive or inconclusive.

Legend:
[1] = qHTS assay to identify small molecule agonists of the estrogen receptor alpha (ER-alpha) signaling pathway in the presence of an antagonist - cell viability counter screen (AID 1259386);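 further: cells exposed to compounds for 22 h at 37 °C before the viability read; nearly all actives have a fitted effect of over 30% in size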; further: potency means the concentration at half of the fitted maximal effect
How it was run: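 ICI-182,780 at 10.0nM final accompanies the compound titration (15 concentrations, 22hr, 37C) on VM7Luc4E2 cells. The CellTiter-Fluor fluorescence readout runs in the same wells as the luciferase assay.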

[2] = molecular target: Progesterone receptor (Homo sapiens) (UniProt P06401); assay: qHTS assay to identify small molecule agonists of the progesterone receptor (PR) signaling pathway (AID 1346784; calls by dose curve; further: nearly all actives have a fitted effect of over 30% in size; further: potency means the concentration at half of the fitted maximal effect)
Chain of Progesterone receptor (Homo sapiens) (P06401 whole entry, looked up): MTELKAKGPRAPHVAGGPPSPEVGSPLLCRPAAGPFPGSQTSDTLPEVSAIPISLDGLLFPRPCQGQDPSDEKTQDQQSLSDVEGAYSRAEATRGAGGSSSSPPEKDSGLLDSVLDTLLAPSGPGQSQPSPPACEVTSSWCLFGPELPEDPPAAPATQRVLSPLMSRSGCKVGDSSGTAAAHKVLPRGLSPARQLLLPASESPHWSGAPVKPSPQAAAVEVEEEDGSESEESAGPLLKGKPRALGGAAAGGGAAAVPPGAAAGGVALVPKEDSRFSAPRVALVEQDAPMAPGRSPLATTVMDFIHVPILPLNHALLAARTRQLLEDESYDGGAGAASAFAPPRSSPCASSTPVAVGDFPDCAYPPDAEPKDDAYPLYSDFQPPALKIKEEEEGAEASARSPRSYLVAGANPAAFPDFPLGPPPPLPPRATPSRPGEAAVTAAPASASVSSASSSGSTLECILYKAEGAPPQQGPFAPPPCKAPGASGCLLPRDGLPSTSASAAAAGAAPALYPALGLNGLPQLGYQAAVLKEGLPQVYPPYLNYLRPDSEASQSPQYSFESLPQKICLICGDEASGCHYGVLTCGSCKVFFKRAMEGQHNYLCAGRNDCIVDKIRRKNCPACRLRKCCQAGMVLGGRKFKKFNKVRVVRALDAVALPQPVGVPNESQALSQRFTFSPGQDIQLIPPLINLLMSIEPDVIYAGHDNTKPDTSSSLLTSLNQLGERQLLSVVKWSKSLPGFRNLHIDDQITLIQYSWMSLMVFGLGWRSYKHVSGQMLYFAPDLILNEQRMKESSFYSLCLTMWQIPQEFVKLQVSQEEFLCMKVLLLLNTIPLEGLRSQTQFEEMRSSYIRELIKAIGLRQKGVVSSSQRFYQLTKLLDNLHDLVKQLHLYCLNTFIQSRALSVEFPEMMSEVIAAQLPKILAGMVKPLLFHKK
How it was run: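 Fluorescence from LiveBLAzer B/G FRET substrate cleavage (2 hr, RT) reported PR activation in PR-UAS-bla HEK 293T cells treated 16 hr at 37C/5% CO2 with compounds; medium contained 2% charcoal-stripped FBS.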

[3] = molecular target: Progesterone receptor (Homo sapiens) (UniProt P06401); assay: qHTS assay to identify small molecule antagonists of the progesterone receptor (PR) signaling pathway (AID 1346795; active means well fitted inhibition curve with a large enough effect in the signal ratio in the repeat runs, not every such curve was filed as active; the % refers to the signal ratio; further: potency means the concentration at half of the fitted maximal effect)
How it was run: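 Fluorescence intensity measured 2 hr after adding beta-lactamase FRET substrate to PR-UAS-bla HEK293T cells that had been co-treated 16 hr with compound and 1 nM R5020 (final concentration) in 2% charcoal-stripped FBS.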

[4] = qHTS assay to identify small molecule antagonists of the progesterone receptor (PR) signaling pathway - cell viability counter screen (AID 1346798); further: nearly all actives have a fitted effect of over 50% in size; further: potency means the concentration at half of the fitted maximal effect
How it was run: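 CellTiter-Glo luminescence; PR-UAS-bla HEK293T, 3,000 cells/well; compound + R5020, 16 hr, 37C/5% CO2; 30 min RT before read.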

[5] = qHTS assay to identify small molecule antagonists of the TGF-beta/Smad signaling pathway - cell viability counter screen (AID 1346824); further: nearly all actives have a fitted effect of over 50% in size; further: potency means the concentration at half of the fitted maximal effect
How it was run: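 SBE-bla HEK 293T cells, incubated overnight, then compound plus 0.25 ng/mL TGF-beta1 (stock added) for 5 hr at 37 C. Viability was read in the same wells by CellTiter-Glo luminescence after 30 min at room temperature.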

[6] = qHTS assay to identify small molecule agonists of the TGF-beta/Smad signaling pathway - cell viability counter screen (AID 1346829); further: nearly all actives have a fitted effect of over 45% in size; further: potency means the concentration at half of the fitted maximal effect
How it was run: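 Tox21 qHTS format: SBE-bla HEK 293T cells treated with DMSO-dissolved compounds for 5 hr; CellTiter-Glo luminescence after 30 min at room temperature.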

[7] = molecular target: Thyrotropin-releasing hormone receptor (Homo sapiens) (UniProt P34981); assay: qHTS assay to identify small molecule antagonists of the thyrotropin-releasing hormone receptor (TRHR) signaling pathway (AID 1346877; active means well fitted inhibition curve with a large enough effect in the repeat runs, not every such curve was filed as active; further: series mostly up to about 51 µM)
Chain of Thyrotropin-releasing hormone receptor (Homo sapiens) (P34981 whole entry, looked up): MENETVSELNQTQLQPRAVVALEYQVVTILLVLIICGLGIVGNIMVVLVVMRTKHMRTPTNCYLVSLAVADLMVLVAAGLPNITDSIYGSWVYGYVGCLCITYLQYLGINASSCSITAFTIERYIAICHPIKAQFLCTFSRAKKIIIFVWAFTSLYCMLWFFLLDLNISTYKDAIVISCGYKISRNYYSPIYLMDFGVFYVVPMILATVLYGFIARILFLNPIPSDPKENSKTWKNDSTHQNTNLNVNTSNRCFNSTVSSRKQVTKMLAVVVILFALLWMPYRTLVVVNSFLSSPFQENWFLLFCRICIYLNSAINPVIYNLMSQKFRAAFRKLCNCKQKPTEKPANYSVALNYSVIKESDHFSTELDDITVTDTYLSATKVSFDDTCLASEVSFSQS
How it was run: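 Screening used HEK293 cells engineered with TRHR, with a brief 5 min room-temperature compound exposure preceding addition of TRH to 1 nM. The read-out was kinetic calcium-dye fluorescence, concentration-response from 15 doses in triplicate.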

[8] = molecular target: Thyrotropin-releasing hormone receptor (Homo sapiens) (UniProt P34981); assay: qHTS assay to identify small molecule agonists of the thyrotropin-releasing hormone receptor (TRHR) signaling pathway (AID 1346891; calls by dose curve; further: potency means the concentration at half of the fitted maximal effect;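 on activation: HEK293 cells expressing TRHR with calcium dye readout; series mostly up to about 58 µM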)
How it was run: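 Compounds were tested as agonists at 15 concentrations, in triplicate, on TRHR-Hek293 cells; calcium-sensitive dye fluorescence was recorded for 3 min following addition.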

[9] = Human pregnane X receptor (PXR) small molecule agonists, qHTS cell viability counter screen (AID 1346977); further: nearly all actives have a fitted effect of over 50% in size; further: potency means the concentration at half of the fitted maximal effect
How it was run: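 Viability counter screen: CellTiter-Fluor signal in PXR-Luc HepG2 cells, 24hr compound exposure, 37C, 5% CO2.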

[10] = Caspase-3/7 induction in HepG2 cells by small molecules, qHTS assay (AID 1346978); further: nearly all actives have a fitted effect of over 15% in size; further: potency means the concentration at half of the fitted maximal effect
How it was run: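 Wild-type HepG2 cells, 2,000/well, settled 5 hr at 37 C and 5% CO2, then compound-treated for 17 hr; caspase-3/7 activity read by luminescent Caspase-Glo 3/7 after 30 min at room temperature.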

[11] = Caspase-3/7 induction in CHO-K1 cells by small molecules, qHTS assay (AID 1346980); further: nearly all actives have a fitted effect of over 15% in size
How it was run: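 Wild-type CHO-K1 cells exposed to compounds for 17hr at 37 C, 5% CO2. Caspase-3/7 activity then measured by Caspase-Glo 3/7 luminescence after 30min at room temperature.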

[12] = molecular target: Nuclear receptor subfamily 1 group I member 2 (Homo sapiens) (UniProt O75469); assay: Human pregnane X receptor (PXR) small molecule agonists, qHTS assay (AID 1346982); further: nearly all actives have a fitted effect of over 35% in size; further: potency means the concentration at half of the fitted maximal effect
Chain of Nuclear receptor subfamily 1 group I member 2 (Homo sapiens) (O75469 whole entry, looked up): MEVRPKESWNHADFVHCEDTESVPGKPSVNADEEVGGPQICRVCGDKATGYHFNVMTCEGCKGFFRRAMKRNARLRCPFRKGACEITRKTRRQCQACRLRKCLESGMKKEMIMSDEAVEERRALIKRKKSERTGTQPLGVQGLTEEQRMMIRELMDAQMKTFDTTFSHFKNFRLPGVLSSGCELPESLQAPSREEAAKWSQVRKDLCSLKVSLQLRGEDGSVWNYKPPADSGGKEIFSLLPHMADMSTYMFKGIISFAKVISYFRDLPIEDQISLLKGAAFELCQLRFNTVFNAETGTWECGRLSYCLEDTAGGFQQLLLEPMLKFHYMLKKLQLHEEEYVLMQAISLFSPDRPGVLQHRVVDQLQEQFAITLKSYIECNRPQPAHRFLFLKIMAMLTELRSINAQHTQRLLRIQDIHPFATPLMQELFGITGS
How it was run: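 We seeded PXR-Luc HepG2 cells in assay medium containing 5% charcoal-stripped FBS, added compounds 5 hr later, incubated 24 hr, and read luminescence with ONE-Glo reagent.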

[13] = molecular target: Acetylcholinesterase (Homo sapiens) (UniProt P22303); assay: Acetylcholinesterase (AChE) small molecule antagonists: colormetric cell-based qHTS assay (AID 1347395; calls by dose curve; further: nearly all actives have a fitted effect of over 30% in size; further: potency means the concentration at half of the fitted maximal effect)
Chain of Acetylcholinesterase (Homo sapiens) (P22303 whole entry, looked up): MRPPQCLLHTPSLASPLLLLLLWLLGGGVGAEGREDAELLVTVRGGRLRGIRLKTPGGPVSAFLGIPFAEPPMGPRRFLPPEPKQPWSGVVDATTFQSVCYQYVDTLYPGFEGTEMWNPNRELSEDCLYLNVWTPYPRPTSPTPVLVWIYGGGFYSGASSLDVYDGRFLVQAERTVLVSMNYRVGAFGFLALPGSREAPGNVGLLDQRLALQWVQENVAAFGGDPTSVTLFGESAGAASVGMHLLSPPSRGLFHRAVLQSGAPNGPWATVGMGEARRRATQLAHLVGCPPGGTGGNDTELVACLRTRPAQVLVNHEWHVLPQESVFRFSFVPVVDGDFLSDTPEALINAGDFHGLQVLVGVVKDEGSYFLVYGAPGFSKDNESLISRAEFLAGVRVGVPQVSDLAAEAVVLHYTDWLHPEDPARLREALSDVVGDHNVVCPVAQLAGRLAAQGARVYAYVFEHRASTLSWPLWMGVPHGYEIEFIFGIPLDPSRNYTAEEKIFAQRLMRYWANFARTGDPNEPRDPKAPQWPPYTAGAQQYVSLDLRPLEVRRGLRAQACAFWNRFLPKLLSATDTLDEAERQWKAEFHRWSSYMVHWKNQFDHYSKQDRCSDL
How it was run: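 Homogeneous whole-cell format. SH-SY5Y cells seeded overnight, dosed with compound (30 min, 37 C, 5% CO2), then given DTNB/acetylthiocholine cocktail for 90 min at 37 C; colorimetric signal.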

[14] = qHTS assay to identify small molecule agonists of the progesterone receptor (PR) signaling pathway - cell viability counter screen (AID 1346799; calls by dose curve; further: nearly all actives have a fitted effect of over 45% in size; further: potency means the concentration at half of the fitted maximal effect)
How it was run: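 In parallel with the beta-lactamase readout, cytotoxicity toward PR-UAS-bla HEK293T cells was measured by CellTiter-Glo luminescence following 16 hr compound incubation in 2% charcoal-stripped FBS medium.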

[15] = qHTS assay to identify small molecule agonists of the TGF-beta/Smad signaling pathway (AID 1346859; active means well fitted activation curve with a large enough effect in the signal ratio in the repeat runs, not every such curve was filed as active; the % refers to the signal ratio; further: series mostly up to about 77 µM)
How it was run: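 After overnight seeding, SBE-bla HEK 293T cells are dosed with compounds in DMSO and kept 5 hr at 37 C, 5% CO2. LiveBLAzer-type FRET substrate is then applied for 2 hr at room temperature.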

[16] = Caspase-3/7 induction in HepG2 cells by small molecules, qHTS cell viability counter screen (AID 1346981); further: nearly all actives have a fitted effect of over 30% in size; further: potency means the concentration at half of the fitted maximal effect
How it was run: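 Multiplexed with the caspase-3/7 assay: HepG2 cells, 16 hr compound treatment, CellTiter-Fluor viability detection by fluorescence.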

[17] = Caspase-3/7 induction in CHO-K1 cells by small molecules, qHTS cell viability counter screen (AID 1346979); further: nearly all actives have a fitted effect of over 35% in size; further: potency means the concentration at half of the fitted maximal effect
How it was run: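 Viability readout by fluorescence (CellTiter-Fluor) on wild-type CHO-K1 cells exposed for 16hr at 37C and 5% CO2 to compounds delivered in DMSO; reagent incubated 1hr before reading.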

[18] = molecular target: Nuclear receptor subfamily 1 group I member 2 (Rattus norvegicus) (UniProt Q9R1A7); assay: Rat pregnane X receptor (rPXR) activation by small molecules, qHTS assay (AID 1346983); details: rPXR luciferase reporter cells, One-Glo luminescence, 24 h; max activation: stronger effect = higher value; further: nearly all actives have a fitted effect of over 20% in size
Chain of Nuclear receptor subfamily 1 group I member 2 (Rattus norvegicus) (Q9R1A7 whole entry, looked up): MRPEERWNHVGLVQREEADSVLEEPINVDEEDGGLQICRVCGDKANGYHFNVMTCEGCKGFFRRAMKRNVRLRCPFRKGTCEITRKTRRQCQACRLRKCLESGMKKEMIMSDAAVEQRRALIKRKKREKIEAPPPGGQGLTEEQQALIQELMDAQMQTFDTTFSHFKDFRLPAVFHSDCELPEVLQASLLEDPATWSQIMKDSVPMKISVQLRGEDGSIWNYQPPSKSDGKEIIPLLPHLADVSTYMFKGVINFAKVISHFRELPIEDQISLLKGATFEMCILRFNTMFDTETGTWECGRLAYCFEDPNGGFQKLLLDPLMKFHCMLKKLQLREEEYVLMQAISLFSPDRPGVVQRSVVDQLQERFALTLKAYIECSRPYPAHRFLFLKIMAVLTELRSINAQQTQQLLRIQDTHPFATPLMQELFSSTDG
How it was run: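 Cell-based rPXR activation assay: rPXR cells, 2,000 per well, rested 5hr at 37 C, then exposed to compounds in DMSO for 24 hr at 37 C. Luciferase activity read by One-Glo luminescence after 30 min at room temperature.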

[19] = molecular target: Nuclear receptor subfamily 1 group I member 2 (Homo sapiens) (UniProt O75469); assay: CYP3A4 induction through human pregnane X receptor (PXR) by small molecules, qHTS assay (AID 1346984); further: nearly all actives have a fitted effect of over 40% in size
How it was run: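 qHTS, concentration-response format: HepG2 DPX-2 line, PXR/CYP3A4-luc. Exposure 24 h, 37C. Substrate Luciferin-IPA 3uM final, 3 h. Detection One-Glo, 30 min RT.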

Compound	Potency [1]	Potency [2]	Potency [3]	Potency [4]	Potency [5]	Potency [6]	Potency [7]	Potency [8]	Potency [9]	Potency [10]	Potency [11]	Potency [12]	Potency [13]	Potency [14]	outcome [15]	Potency [16]	Potency [17]	max activation [18]	Potency [19]
Nc1nc(N)c(N)c(N)n1	inactive	7.74 µM (active)	inactive	inactive	inactive	inactive	inactive	39.1 µM (active)	inactive	inactive	inactive	inactive	inactive						
CCOC(=O)CCN(SN(C)C(=O)Oc1cccc2c1OC(C)(C)C2)C(C)C	inactive	inactive	inactive	inactive	inactive	inactive			inactive	inactive	inactive		252 nM (active)	inactive	inactive	inactive			
CCCCC/C=C\C/C=C\C/C=C\C/C=C\CCCC(=O)NCC(=O)O	inactive	inactive	26.6 µM (active)	inactive	inactive	inactive						inactive	inactive		inactive	inactive			
CCC1COC(Cn2cncn2)(c2ccc(Cl)cc2Cl)O1 (stereo not drawn)	inactive	inactive	27.3 µM (active)	inactive	inactive	inactive	inactive	inactive	inactive		inactive	19.3 µM (active)	inactive		inactive	inactive			
CN(C)C(=S)SSC(=S)N(C)C	30.2 µM (active) and 30.6 µM (active)	inactive	0.135 µM (active)	170 nM (active) and 386 nM (active) and 266 nM (active)	19.2 µM (active) and 43.6 µM (active) and 26.8 µM (active)	34.2 µM (active) and inactive			447 nM (active) and 486 nM (active) and 422 nM (active)	851 nM (active) and 864 nM (active) and 668 nM (active)	inactive	inactive	78.5 µM (active) and inactive	344 nM (active) and 298 nM (active)	inactive	26.9 µM (active) and 19.3 µM (active) and 15 µM (active)	240 nM (active) and 344 nM (active) and 298 nM (active)	-13.9% (inactive)	inactive
CN1C2CCC(C)(C)C1CC(OC(=O)C(O)(c1cccs1)c1cccs1)C2 (stereo not drawn)	inactive	inactive	inactive	inactive	inactive	inactive	inactive	inactive		inactive	inactive		inactive		inactive	inactive	inactive		
CC(=O)[O-].CC(=O)[O-].O.O.[Zn+2]	inactive	inactive	inactive	inactive	inactive	inactive			inactive					inactive	inactive	inactive			
CN=C=O	inactive	inactive	inactive	inactive	inactive	inactive			inactive	inactive	inactive	inactive	inactive	inactive	inactive	inactive	inactive		
S=C=NCCc1ccccc1	inactive	inactive	19.4 µM (active)	21.7 µM (active)	inactive	inactive				inactive	inactive	54.6 µM (active)	inactive		inactive	inactive			
